Results on eight molecules are retold here after ChEMBL document CHEMBL3988442, “University of Dundee, Small-Polar-MMV Screening Library” (2021).

Values joined by “and” are separate entries in the source; they are usually repeats but may differ in a detail not shown here. Equal values may be shown once. For part of these data: Measured potencies and affinities stand elsewhere.

Parameters in all cases: scale not given: direction of the effect not stated beside the values
Assay [1] deals with Protein translocase subunit SecA (Escherichia coli (strain K12)) (UniProt P10408). Put plainly: Assay to Identify E. coli SecA ATPase Inhibitors. Particulars: 30 µM. It is filed as functional.
Protein translocase subunit SecA (Escherichia coli (strain K12)), sequence (P10408 whole entry): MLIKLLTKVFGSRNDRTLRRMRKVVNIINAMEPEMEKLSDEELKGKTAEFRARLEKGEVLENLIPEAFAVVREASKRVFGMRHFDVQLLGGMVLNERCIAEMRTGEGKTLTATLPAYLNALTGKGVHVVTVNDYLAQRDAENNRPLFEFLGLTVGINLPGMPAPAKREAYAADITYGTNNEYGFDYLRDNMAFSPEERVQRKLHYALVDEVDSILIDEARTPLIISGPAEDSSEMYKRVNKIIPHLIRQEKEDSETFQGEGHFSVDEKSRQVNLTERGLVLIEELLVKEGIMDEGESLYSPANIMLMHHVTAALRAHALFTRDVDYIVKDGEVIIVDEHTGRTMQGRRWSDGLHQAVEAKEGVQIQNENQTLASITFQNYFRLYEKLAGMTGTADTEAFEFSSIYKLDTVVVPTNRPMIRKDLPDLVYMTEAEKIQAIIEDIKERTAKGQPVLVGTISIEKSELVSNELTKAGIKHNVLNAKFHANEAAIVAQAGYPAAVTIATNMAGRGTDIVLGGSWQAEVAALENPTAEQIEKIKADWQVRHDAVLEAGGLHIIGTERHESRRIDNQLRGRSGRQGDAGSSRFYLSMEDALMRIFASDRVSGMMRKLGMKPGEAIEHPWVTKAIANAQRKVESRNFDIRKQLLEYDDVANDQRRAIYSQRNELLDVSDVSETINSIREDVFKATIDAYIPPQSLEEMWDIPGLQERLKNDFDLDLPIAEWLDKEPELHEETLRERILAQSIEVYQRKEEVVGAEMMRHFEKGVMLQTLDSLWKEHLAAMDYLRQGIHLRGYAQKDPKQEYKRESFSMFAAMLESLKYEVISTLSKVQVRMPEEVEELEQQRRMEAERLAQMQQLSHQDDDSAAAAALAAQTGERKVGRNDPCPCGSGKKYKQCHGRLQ
The target in assay [2] is T1, Ubiquitin-activating enzyme e1, putative (Leishmania donovani (strain BPK282A1)) (UniProt E9BSI1).
T1 sequence (whole entry): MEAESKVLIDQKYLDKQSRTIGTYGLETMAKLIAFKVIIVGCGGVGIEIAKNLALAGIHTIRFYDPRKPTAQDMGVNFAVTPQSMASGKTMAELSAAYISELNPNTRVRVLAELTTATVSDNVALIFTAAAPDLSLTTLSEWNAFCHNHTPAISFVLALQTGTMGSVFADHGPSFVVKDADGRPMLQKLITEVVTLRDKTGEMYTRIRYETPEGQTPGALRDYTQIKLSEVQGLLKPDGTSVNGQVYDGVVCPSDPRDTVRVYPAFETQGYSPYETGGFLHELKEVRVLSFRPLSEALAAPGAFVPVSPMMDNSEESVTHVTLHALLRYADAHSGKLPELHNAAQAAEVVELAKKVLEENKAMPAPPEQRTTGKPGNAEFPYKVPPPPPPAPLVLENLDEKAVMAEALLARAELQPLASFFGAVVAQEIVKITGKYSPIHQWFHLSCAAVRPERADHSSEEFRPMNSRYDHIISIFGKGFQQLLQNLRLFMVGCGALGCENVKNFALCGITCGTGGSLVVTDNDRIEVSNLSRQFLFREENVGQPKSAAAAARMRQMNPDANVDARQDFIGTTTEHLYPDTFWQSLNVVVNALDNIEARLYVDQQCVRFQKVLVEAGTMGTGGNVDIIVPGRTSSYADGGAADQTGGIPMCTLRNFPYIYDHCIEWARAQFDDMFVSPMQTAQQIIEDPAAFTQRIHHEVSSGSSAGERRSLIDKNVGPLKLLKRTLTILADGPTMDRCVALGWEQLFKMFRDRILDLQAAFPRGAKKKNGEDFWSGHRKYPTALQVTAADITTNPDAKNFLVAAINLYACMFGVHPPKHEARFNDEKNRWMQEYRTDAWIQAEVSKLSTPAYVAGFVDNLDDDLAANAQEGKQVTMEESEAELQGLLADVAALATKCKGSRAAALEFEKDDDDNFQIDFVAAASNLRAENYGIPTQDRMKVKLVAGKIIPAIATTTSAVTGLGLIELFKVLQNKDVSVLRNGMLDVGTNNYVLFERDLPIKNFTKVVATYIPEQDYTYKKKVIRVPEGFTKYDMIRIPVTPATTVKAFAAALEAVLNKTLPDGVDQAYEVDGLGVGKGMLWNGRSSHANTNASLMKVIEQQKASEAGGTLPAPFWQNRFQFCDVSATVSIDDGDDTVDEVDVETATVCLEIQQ
Put plainly: Leishmania donovani Ubiquitin Activating Enzyme (LdE1). The class given is functional. Particulars: 30 µM.

Assay [3] addresses AMP-activated protein kinase, AMPK (Homo sapiens) (UniProt P54646+O43741+P54619+Q9UGJ0+Q9Y478+Q13131+Q9UGI9). Put plainly: AMP-dependent Kinase enzyme assay. An in vitro enzyme assay that detects ADP turnover that is directly proportional to AMPK activity. This uses naive AMPK that is activated during the assay with MK-8722. The note with it: 30 µM. It is filed as functional.

For assay [4], the target named is Sialic acid-binding Ig-like lectin 9 (Homo sapiens) (UniProt Q9Y336). Put plainly: Hs-Siglec9 ALPHAscreen SOP 20170721. The note with it: 10 µM.
Sialic acid-binding Ig-like lectin 9 (Homo sapiens), sequence (Q9Y336 whole entry): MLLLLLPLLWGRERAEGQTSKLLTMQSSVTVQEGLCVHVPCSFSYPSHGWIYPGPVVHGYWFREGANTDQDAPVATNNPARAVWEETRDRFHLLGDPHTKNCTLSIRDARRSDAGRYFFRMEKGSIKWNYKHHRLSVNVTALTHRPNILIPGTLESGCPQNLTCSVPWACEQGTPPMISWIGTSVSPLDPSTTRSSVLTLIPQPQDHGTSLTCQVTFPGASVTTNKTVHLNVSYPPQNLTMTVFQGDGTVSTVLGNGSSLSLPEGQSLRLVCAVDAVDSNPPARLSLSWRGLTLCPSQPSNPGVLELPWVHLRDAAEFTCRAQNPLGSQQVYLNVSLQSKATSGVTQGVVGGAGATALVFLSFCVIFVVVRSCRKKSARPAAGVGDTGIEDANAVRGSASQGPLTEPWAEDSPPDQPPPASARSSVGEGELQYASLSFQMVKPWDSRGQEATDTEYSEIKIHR
A further assay has as its system Trypanosoma cruzi. Put plainly: Trypanosoma cruzi phosphomannomutase and mannose-1-phosphate guanylyltransferase assay. It is filed as functional. Particulars: 10 µM.
In assay [5] the target is T2, Arginase-2, mitochondrial (Homo sapiens) (UniProt P78540).
T2 sequence (whole entry): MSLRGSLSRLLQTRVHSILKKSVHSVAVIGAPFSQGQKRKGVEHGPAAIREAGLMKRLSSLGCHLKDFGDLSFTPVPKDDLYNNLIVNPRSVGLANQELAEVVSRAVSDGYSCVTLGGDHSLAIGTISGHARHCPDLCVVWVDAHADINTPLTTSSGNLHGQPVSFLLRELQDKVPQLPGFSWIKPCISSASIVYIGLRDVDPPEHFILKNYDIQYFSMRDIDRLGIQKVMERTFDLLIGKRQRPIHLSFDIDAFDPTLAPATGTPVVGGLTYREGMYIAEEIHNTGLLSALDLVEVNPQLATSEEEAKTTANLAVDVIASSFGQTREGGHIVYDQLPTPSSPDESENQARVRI
As to the kind of experiment: in vitro enzyme assay to detect the production of urea directly proportional to the activity of Arginase II. Also: in the data most compounds retested in dose-response had high values. It is filed as functional.

For assay [6], the target named is T3, Proteasome subunit beta (Trypanosoma cruzi) (UniProt O96673).
T3 sequence (whole entry): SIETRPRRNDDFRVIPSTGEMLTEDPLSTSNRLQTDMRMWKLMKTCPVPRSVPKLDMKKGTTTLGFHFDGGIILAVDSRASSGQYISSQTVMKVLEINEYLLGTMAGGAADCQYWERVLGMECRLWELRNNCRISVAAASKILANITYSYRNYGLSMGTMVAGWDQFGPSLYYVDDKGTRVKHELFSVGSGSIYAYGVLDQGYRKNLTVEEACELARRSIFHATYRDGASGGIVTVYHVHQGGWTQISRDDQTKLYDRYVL
As to the kind of experiment: Trypanosoma cruzi proteasome chymotrypsin-like activity (TcProtChymo) assay. Also: in the data most compounds retested in dose-response had high values. It is filed as functional. The note with it: 9.37 µM.

The species named for another assay is Homo sapiens. As to the kind of experiment: To identify inhibition of the IFN signalling (Jak-Stat) pathway via expression of an eGFP reporter gene under the control of an IFN-stimulated response element (ISRE) containing MxA promoter. The note with it: 30 µM. It is filed as functional. (In general: A reporter such as luciferase makes a cellular process visible.)

Assay [7] deals with T4, Tyrosyl-tRNA synthetase, putative (Trypanosoma cruzi (strain CL Brener)) (UniProt Q4DSP6).
T4 sequence (whole entry): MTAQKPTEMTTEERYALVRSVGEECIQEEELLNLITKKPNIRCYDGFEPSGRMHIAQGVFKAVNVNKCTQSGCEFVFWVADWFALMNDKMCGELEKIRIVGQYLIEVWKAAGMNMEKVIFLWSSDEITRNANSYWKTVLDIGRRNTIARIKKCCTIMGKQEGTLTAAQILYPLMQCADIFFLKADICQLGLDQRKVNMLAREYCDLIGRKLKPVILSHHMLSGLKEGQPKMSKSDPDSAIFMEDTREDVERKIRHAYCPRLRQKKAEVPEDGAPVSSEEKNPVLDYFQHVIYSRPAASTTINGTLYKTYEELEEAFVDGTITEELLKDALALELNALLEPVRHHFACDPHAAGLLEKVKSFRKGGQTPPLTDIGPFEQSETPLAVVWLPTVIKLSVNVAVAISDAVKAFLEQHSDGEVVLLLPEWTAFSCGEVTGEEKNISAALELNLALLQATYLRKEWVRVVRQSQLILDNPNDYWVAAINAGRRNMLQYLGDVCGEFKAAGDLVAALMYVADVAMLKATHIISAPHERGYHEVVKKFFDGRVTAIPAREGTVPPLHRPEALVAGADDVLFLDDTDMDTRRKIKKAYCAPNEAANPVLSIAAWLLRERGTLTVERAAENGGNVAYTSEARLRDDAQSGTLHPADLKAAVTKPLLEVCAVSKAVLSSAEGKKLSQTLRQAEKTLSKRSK
Put plainly: Trypanosoma cruzi tyrosyl tRNA synthetase (TcYRS) _High Tyrosine SOP. Also: in the data most compounds retested in dose-response had high values. Particulars: 30 µM. It is filed as functional.

Assay [8] has as its target T4, Tyrosyl-tRNA synthetase, putative (Trypanosoma cruzi (strain CL Brener)). As to the kind of experiment: Trypanosoma cruzi tyrosyl tRNA synthetase (TcYRS) SOP. It is filed as functional. The note with it: 30 µM.
Assay [9] deals with Chromo domain-containing protein 1 (Saccharomyces cerevisiae (strain ATCC 204508 / S288c) (Baker's yeast)) (UniProt P32657). As to the kind of experiment: ScCHD-1 Enzyme Inhibition Assay. Also: in the data most compounds retested in dose-response had high values. It is filed as functional. Particulars: 30 µM.
Chromo domain-containing protein 1 (Saccharomyces cerevisiae (strain ATCC 204508 / S288c) (Baker's yeast)), sequence (P32657 whole entry, the tested form may be a part): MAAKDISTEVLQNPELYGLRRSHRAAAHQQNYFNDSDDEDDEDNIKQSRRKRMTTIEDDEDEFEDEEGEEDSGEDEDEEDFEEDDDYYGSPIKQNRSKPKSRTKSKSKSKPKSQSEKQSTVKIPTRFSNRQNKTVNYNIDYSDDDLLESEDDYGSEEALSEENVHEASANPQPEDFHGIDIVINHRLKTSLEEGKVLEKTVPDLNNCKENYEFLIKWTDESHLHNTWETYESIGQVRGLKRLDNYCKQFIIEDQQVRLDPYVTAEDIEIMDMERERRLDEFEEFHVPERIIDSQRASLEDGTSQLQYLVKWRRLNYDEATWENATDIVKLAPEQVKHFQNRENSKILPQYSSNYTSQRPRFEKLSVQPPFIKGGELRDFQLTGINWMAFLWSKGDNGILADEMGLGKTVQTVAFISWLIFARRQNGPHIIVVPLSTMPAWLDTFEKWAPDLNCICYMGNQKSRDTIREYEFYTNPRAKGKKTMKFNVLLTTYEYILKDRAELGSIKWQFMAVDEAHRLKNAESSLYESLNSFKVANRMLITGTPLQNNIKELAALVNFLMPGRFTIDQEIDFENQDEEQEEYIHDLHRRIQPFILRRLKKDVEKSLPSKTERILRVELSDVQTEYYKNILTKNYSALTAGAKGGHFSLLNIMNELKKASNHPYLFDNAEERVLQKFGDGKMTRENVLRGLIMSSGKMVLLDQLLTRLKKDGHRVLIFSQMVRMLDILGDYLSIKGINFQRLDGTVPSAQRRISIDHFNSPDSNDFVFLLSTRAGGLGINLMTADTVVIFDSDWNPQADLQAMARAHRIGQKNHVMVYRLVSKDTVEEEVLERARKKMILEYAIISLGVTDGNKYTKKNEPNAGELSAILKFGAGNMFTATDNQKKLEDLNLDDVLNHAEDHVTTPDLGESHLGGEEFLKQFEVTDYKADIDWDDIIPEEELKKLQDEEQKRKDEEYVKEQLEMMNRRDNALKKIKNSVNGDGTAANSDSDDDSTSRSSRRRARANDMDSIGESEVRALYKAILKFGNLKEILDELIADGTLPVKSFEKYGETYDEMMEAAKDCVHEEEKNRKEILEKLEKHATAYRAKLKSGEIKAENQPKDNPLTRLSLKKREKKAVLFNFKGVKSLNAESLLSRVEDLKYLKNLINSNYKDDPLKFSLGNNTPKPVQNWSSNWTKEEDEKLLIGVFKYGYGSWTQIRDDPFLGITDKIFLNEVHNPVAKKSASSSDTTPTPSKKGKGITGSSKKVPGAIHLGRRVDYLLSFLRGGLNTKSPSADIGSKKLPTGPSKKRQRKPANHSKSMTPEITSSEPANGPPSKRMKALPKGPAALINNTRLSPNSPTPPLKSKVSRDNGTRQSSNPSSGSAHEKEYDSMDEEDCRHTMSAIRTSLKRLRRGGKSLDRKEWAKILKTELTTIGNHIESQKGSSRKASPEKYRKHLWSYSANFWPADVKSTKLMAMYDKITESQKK
A further assay deals with N/A. As to the kind of experiment: Trypanosoma cruzi proteasome luciferase counter-screen. It is filed as functional. The note with it: 9.37 µM.

For the molecule `OC(CN(Cc1ccccc1)Cc1ccncc1)c1cccs1` (stereo unspecified), the Percent Effect in assay [1] is 3.55%; in [2], 2.7%; in assay [3], -2.19%; in assay [4] it was 5.24%; with Trypanosoma cruzi it was 4.79%; in [5] (30 µM), 5.95%. Besides, the Percent Effect is 25.1% in assay [5] (33.3 µM); 10.2% in assay [6]; 5.3% in the assay filed under Homo sapiens; 1.07% in assay [7]; 6.17% in assay [8]; -8.61% in [9].
Take `O=C(Cn1nc2c(cc1=O)CCCC2)N[C@@H](C(=O)O)c1ccccc1`: the Percent Effect was -1.59% in [1]; 9.33% in assay [2]; 0.931% in [3]; 7.75% in [4]; 3.34% with Trypanosoma cruzi; 8.11% in assay [5] (30 µM). In addition, the Percent Effect in assay [5] (33.3 µM) is 0.176%; in [6] it was 12.2%; in the assay listed under Homo sapiens it was 14.1%; in assay [7], 10.6%; in assay [8], 20.5%; in assay [9], -5.57%.
Turning to `COc1ccc(C2SC(C)=Nc3c2c(=O)[nH]n3C2CCCCC2)cc1O` (stereo unspecified), the Percent Effect in assay [1] was 1.71%; in [2], 17.3%; in assay [3] it was 0.637%; in assay [4], -1.4%; in the assay with Trypanosoma cruzi, 0.786%; in assay [5] (30 µM), -3.78%. Moreover, the Percent Effect in assay [5] (33.3 µM) is -25.2%; in [6] it was 15.3%; in the assay filed under Homo sapiens it was 39.9%; in assay [7] it was 43.4%; in [8] it was 48.7%; in assay [9] it was -12.8%.
Regarding `CN(C)C(=O)[C@@H]1CCO[C@@H]2CCN(Cc3ccccc3)C[C@@H]21`, the Percent Effect in [1] was -1.18%; in [2] it was 2.7%; in assay [3] it was -0.272%; in [4] it was -1.07%; in the assay on Trypanosoma cruzi, -6.45%; in [5] (30 µM), -1.62%. Also, the Percent Effect in assay [5] (33.3 µM) is 2.92%; in assay [6], 20.5%; in the assay listed under Homo sapiens, 10%; in assay [7], 7.92%; in assay [8], 8.54%; in [9], -0.0601%.
Consider `CC1=Nc2c(c(=O)[nH]n2C2CCCC2)C(c2cccc(O)c2)S1` (stereo unspecified), for which the Percent Effect in [1] is -2.38%; in [2], -1.33%; in assay [3], 11.5%; in assay [4] it was 2.03%; in the assay on Trypanosoma cruzi, 1.38%; in assay [5] (30 µM), -1.62%. Besides, the Percent Effect in assay [5] (33.3 µM) was -1.23%; in assay [6], 11.3%; in the assay listed under Homo sapiens, 36.2%; in assay [7], 14.8%; in assay [8] it was 20.5%; in [9] it was 0.661%.
On to `Cc1noc(NC(=O)c2ccc(OC(F)(F)F)cc2)n1`, for which the Percent Effect in assay [1] is -1.74%; in assay [2], 18.4%; in assay [3], -0.843%; in [4] it was 1.75%; in the assay with Trypanosoma cruzi, 2.52%; in assay [5] (33.3 µM), -4.68%. Further, the Percent Effect in [6] is 75.9% and 76.1% and 72%; in the assay on N/A it was 32.7% and 35.8%; in the assay listed under Homo sapiens, 75.7%; in assay [7] it was 15.3%; in assay [8], 28.4%; in assay [9] it was -3.4%.
In the case of `CCc1nc(COc2ccc(OCc3cnn(C)c3)cc2)no1`, the Percent Effect in assay [1] is -3.52%; in assay [2] it was 13.5%; in assay [3], -5.93%; in [4], 21.3%; with Trypanosoma cruzi, 3.86%; in assay [5] (33.3 µM), 4.29%. In addition, the Percent Effect in assay [6] is 50.7% (2×) and 48.5%; in the assay on N/A, 32% and 28.2%; in the assay filed under Homo sapiens, 23.4%; in assay [7], 3.7%; in assay [8] it was 19.5%; in assay [9], -9.15%.
For the molecule `Cc1ccc(CNC(=O)N(Cc2ccccc2F)C2CC2)cn1`, the Percent Effect was -6.51% in [1]; 2.67% in [2]; 0.556% in assay [3]; 21.6% in assay [4]; -1.27% in the assay with Trypanosoma cruzi; 13.5% in assay [5] (30 µM). Also, the Percent Effect is -2.6% in [5] (33.3 µM); 7.85% in assay [6]; 15.6% in the assay listed under Homo sapiens; 6.01% in [7]; 8.64% in [8]; -2.37% in assay [9].
